# Source: ChEMBL document CHEMBL1961873, “Compounds: GSK PKIS; Assays: Nanosyn kinase panel” (2012)
# Molecular target: T1, Aurora kinase A (Homo sapiens) (UniProt O14965);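 further: values are mean percent inhibition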
# T1 sequence (whole entry): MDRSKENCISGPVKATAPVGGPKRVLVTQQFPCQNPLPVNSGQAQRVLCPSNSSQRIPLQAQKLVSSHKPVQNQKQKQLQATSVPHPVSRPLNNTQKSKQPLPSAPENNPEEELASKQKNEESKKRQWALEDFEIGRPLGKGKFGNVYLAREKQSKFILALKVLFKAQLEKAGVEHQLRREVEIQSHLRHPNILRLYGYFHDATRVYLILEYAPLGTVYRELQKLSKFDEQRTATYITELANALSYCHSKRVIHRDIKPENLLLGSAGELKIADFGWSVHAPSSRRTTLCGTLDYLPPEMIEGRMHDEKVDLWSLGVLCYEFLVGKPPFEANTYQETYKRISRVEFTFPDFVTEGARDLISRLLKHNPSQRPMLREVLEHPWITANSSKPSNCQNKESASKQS
# Settings: at 1 µM
row,Compound,inhibition
1,Nc1nccc(-c2c(-c3ccc(F)cc3)nn3cc(C(F)(F)F)ccc23)n1,1.39%
2,CN1CCN(C(=O)c2ccc(NC(=O)Nc3ccc(N(C)c4ccnc(Nc5ccc(CS(C)(=O)=O)cc5)n4)cc3)cc2)CC1,85.9%
3,CCn1c(-c2nonc2N)nc2c(C#CC(C)(C)O)nc(OCCNC)cc21,4.63%
4,COc1ccc(-c2nn3ncccc3c2-c2ccnc(Nc3cccc(C(F)(F)F)c3)n2)cc1,5.62%
5,Cc1ccc(C(=O)NC2CC2)cc1-c1ccc2[nH]ncc2c1,-1.72%
6,Cc1ccc2c(c1)/C(=N/Nc1ccc(S(N)(=O)=O)cc1)C(=O)N2,27.8%
7,FC(F)(F)c1ccc(-c2nn3ncccc3c2-c2ccnc(Nc3ccc4c(c3)OCCO4)n2)cc1,29.2%
8,NS(=O)(=O)c1ccc(Nc2cc(-c3cccc(O)c3)n[nH]2)cc1,17.2%
9,Cc1cc(O)cc(C)c1/C=C/c1cncc(C(=O)N(C)C)c1,13.3%
10,COc1cc(Nc2nccc(-c3cnn4ncccc34)n2)cc(OC)c1,94.2%
11,COc1cccc(-n2ncc3c(N/N=C/c4ccc(C)cc4)ncnc32)c1,11.8%
12,[O-][S+]1CCN(Cc2ccc(-c3ccc4ncnc(Nc5ccc(OCc6ccccc6)c(Cl)c5)c4c3)o2)CC1,2.75%
13,COc1ccc2ncnc(Nc3ccc(OCc4ccccc4)cc3)c2c1,8.54%
14,CN(C)C(=O)O[C@H]1CN[C@H](C#Cc2cc3ncnc(Nc4ccc(OCc5cccc(F)c5)c(Cl)c4)c3s2)C1,9.61%
15,NS(=O)(=O)c1ccc(NC=C2C(=O)Nc3ccc4ncsc4c32)cc1,90.4%
16,CS(=O)(=O)CCNCc1nc(-c2ccc3ncnc(Nc4ccc(OCc5cccc(C(F)(F)F)c5)cc4)c3c2)cs1,2.26%
17,CCS(=O)(=O)c1ccc(OC)c(Nc2nccc(N(C)c3ccc4c(C)n[nH]c4c3)n2)c1,6.77%

row,Compound,inhibition
1,Nc1nccc(-c2c(-c3ccc(F)cc3)ncn2CCCN2CCOCC2)n1,8.99%
2,COC(=O)c1ccc2c(c1)C(=Cc1cc(Br)c(O)c(Br)c1)C(=O)N2,80.4%
3,COc1cc2ncnc(Nc3ccc4c(cnn4Cc4ccccc4)c3)c2cc1OC,7.82%
4,O=S(=O)(CCOCc1ccc(-c2ccc3ncnc(Nc4ccc(OCc5cccc(F)c5)c(Cl)c4)c3c2)o1)c1ccccc1,2.01%
5,NC(=O)c1sc(-n2cnc3ccccc32)cc1OCc1ccccc1Br,4.39%
6,NS(=O)(=O)c1cccc(-c2cc3ccncc3cc2OCc2ccccc2)c1,16.9%
7,Cc1cc(Cl)cc2c1NC(=O)C2=NNc1ccc(S(N)(=O)=O)cc1,4.36%
8,Oc1cccc(-c2nc(-c3ccccc3)[nH]c2-c2ccncc2)c1,4.61%
9,COC(=O)Nc1nc2cc(Oc3ccc(NC(=O)Nc4cccc(Br)c4)cc3)ccc2[nH]1,7.48%
10,Nc1nccc(C#Cc2cncnc2Nc2ccc(OCc3cccc(F)c3)c(Cl)c2)n1,15.2%
11,O=C1Nc2ccc(-c3cccnc3)cc2C1=Cc1cc(Br)c(O)c(Br)c1,88.3%
12,Nc1ccc(C#Cc2cncnc2Nc2ccc(OCc3cccc(F)c3)c(Cl)c2)cc1,0.03%
13,NS(=O)(=O)c1cccc(Nc2cc(-c3ccc(F)cc3)n[nH]2)c1,8.81%
14,CCS(=O)(=O)c1ccc(OC)c(Nc2ncc(-c3cccc(OC)c3)o2)c1,34.5%
15,CCn1c(-c2nonc2N)nc2ccc(F)cc21,4.08%
16,O=C1Nc2ccccc2/C1=C/Nc1ccc2[nH]c(=O)[nH]c2c1,52%
17,CS(=O)(=O)Nc1cccc(-c2ccc3c(NC(=O)C4CC4)n[nH]c3c2)c1,12.4%

# Molecular target: Aurora kinase B (Homo sapiens) (UniProt Q96GD4);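 further: reported values are averaged percent inhibition of Aurora B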
# Settings: at 0.1 µM
# Aurora kinase B (Homo sapiens), sequence (Q96GD4 whole entry): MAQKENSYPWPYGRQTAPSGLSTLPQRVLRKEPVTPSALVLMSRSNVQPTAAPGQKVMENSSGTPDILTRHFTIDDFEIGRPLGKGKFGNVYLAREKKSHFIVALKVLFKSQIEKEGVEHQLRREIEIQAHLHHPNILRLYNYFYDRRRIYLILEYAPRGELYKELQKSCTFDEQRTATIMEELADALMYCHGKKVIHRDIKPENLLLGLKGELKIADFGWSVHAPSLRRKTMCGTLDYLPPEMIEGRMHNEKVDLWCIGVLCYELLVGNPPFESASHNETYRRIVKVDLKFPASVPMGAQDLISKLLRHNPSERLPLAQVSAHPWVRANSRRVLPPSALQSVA
row,Compound,inhibition
1,Nc1nccc(-c2c(-c3ccc(F)cc3)nn3cc(C(F)(F)F)ccc23)n1,1.38%
2,CN1CCN(C(=O)c2ccc(NC(=O)Nc3ccc(N(C)c4ccnc(Nc5ccc(CS(C)(=O)=O)cc5)n4)cc3)cc2)CC1,68.5%
3,CCn1c(-c2nonc2N)nc2c(C#CC(C)(C)O)nc(OCCNC)cc21,2.66%
4,COc1ccc(-c2nn3ncccc3c2-c2ccnc(Nc3cccc(C(F)(F)F)c3)n2)cc1,1.05%
5,Cc1ccc(C(=O)NC2CC2)cc1-c1ccc2[nH]ncc2c1,-2.69%
6,Cc1ccc2c(c1)/C(=N/Nc1ccc(S(N)(=O)=O)cc1)C(=O)N2,1.05%
7,FC(F)(F)c1ccc(-c2nn3ncccc3c2-c2ccnc(Nc3ccc4c(c3)OCCO4)n2)cc1,7.15%
8,NS(=O)(=O)c1ccc(Nc2cc(-c3cccc(O)c3)n[nH]2)cc1,9.52%
9,Cc1cc(O)cc(C)c1/C=C/c1cncc(C(=O)N(C)C)c1,7.28%
10,COc1cc(Nc2nccc(-c3cnn4ncccc34)n2)cc(OC)c1,20.5%
11,COc1cccc(-n2ncc3c(N/N=C/c4ccc(C)cc4)ncnc32)c1,4.27%
12,[O-][S+]1CCN(Cc2ccc(-c3ccc4ncnc(Nc5ccc(OCc6ccccc6)c(Cl)c5)c4c3)o2)CC1,3.28%
13,COc1ccc2ncnc(Nc3ccc(OCc4ccccc4)cc3)c2c1,2.34%
14,CN(C)C(=O)O[C@H]1CN[C@H](C#Cc2cc3ncnc(Nc4ccc(OCc5cccc(F)c5)c(Cl)c4)c3s2)C1,3.92%
15,NS(=O)(=O)c1ccc(NC=C2C(=O)Nc3ccc4ncsc4c32)cc1,29.9%
16,CS(=O)(=O)CCNCc1nc(-c2ccc3ncnc(Nc4ccc(OCc5cccc(C(F)(F)F)c5)cc4)c3c2)cs1,4.85%
17,CCS(=O)(=O)c1ccc(OC)c(Nc2nccc(N(C)c3ccc4c(C)n[nH]c4c3)n2)c1,3.25%

row,Compound,inhibition
1,Nc1nccc(-c2c(-c3ccc(F)cc3)ncn2CCCN2CCOCC2)n1,2.68%
2,COC(=O)c1ccc2c(c1)C(=Cc1cc(Br)c(O)c(Br)c1)C(=O)N2,2.96%
3,COc1cc2ncnc(Nc3ccc4c(cnn4Cc4ccccc4)c3)c2cc1OC,3.48%
4,O=S(=O)(CCOCc1ccc(-c2ccc3ncnc(Nc4ccc(OCc5cccc(F)c5)c(Cl)c4)c3c2)o1)c1ccccc1,2.69%
5,NC(=O)c1sc(-n2cnc3ccccc32)cc1OCc1ccccc1Br,4.16%
6,NS(=O)(=O)c1cccc(-c2cc3ccncc3cc2OCc2ccccc2)c1,7.33%
7,Cc1cc(Cl)cc2c1NC(=O)C2=NNc1ccc(S(N)(=O)=O)cc1,4.55%
8,Oc1cccc(-c2nc(-c3ccccc3)[nH]c2-c2ccncc2)c1,3.38%
9,COC(=O)Nc1nc2cc(Oc3ccc(NC(=O)Nc4cccc(Br)c4)cc3)ccc2[nH]1,8.64%
10,Nc1nccc(C#Cc2cncnc2Nc2ccc(OCc3cccc(F)c3)c(Cl)c2)n1,5.2%
11,O=C1Nc2ccc(-c3cccnc3)cc2C1=Cc1cc(Br)c(O)c(Br)c1,4.87%
12,Nc1ccc(C#Cc2cncnc2Nc2ccc(OCc3cccc(F)c3)c(Cl)c2)cc1,3.38%
13,NS(=O)(=O)c1cccc(Nc2cc(-c3ccc(F)cc3)n[nH]2)c1,3.89%
14,CCS(=O)(=O)c1ccc(OC)c(Nc2ncc(-c3cccc(OC)c3)o2)c1,2.15%
15,CCn1c(-c2nonc2N)nc2ccc(F)cc21,1.24%
16,O=C1Nc2ccccc2/C1=C/Nc1ccc2[nH]c(=O)[nH]c2c1,10.8%
17,CS(=O)(=O)Nc1cccc(-c2ccc3c(NC(=O)C4CC4)n[nH]c3c2)c1,1.84%
